About 2,000 (36%) of roughly 5,500 compounds were called active. Another 18% or so got no clear call; they are omitted. No stated cut-off is given here; in the data, active means normalized growth mostly below about 0.91 (no sharp cut-off); inconclusive means no clear call, values can overlap the other calls; inactive means mostly above about 0.92. This is one part of the list.
Assay: chemical genetic growth profiling, strain panel (AID 1159580);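 further: tested at 20 µM; growth read once vehicle control cultures reached saturation at 30 °C; 1 = growth at the plate median or of vehicle wells; lower values mean less growth of the strain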
Conditions: S. cerevisiae deletion strains, growth OD

Measured: normalized growth

O=C(CC[N+](=O)[O-])OC[C@H]1O[C@@H](O)[C@H](OC(=O)CC[N+](=O)[O-])[C@@H](OC(=O)CC[N+](=O)[O-])[C@@H]1OC(=O)CC[N+](=O)[O-]
inactive: locus YBR021W, strain FUR4, hits give low values 1.04 | locus YBR229C, strain ROT2, hits give low values 1.02 | locus YCL029C, strain bik1, hits give low values 1.01 | locus YDL035C, strain GPR1, hits give low values 1.08 | locus YDL074C, strain BRE1, hits give low values 1.18 | locus YDL101C, strain DUN1, hits give low values 1.02 | locus YDL185W, strain tfp1, hits give low values 1.01 | locus YDL192W, strain arf1, hits give low values 1.03 | locus YDR101C, strain arx1, hits give low values 1.01 | locus YDR150W, strain NUM1, hits give low values 1.03 | locus YDR162C, strain NBP2, hits give low values 1.05 | locus YDR318W, strain mcm21, hits give low values 1.03 | locus YDR388W, hits give low values 0.999 | locus YDR502C, strain sam2, hits give low values 1.02 | locus YEL061C, strain CIN8, hits give low values 1.03 | locus YER110C, hits give low values 0.998 | locus YER155C, strain BEM2, hits give low values 1.01 | locus YER167W, strain BCK2, hits give low values 1.02 | locus YGL078C, strain dbp3, hits give low values 1 | locus YGL086W, strain mad1, hits give low values 1.01 | locus YGL248W, strain PDE1, hits give low values 1.05 | locus YGR135W, strain pre9, hits give low values 1.01 | locus YGR252W, strain gcn5, hits give low values 1.04 | locus YHR030C, strain SLT2, hits give low values 1.02 | locus YHR079C, strain IRE1 (second series), hits give low values 0.998 | locus YHR094C, strain hxt1, hits give low values 1.01 | locus YHR129C, strain ARP1, hits give low values 1.04 | locus YHR200W, strain rpn10, hits give low values 1.02 | locus YIL066C, strain RNR3, hits give low values 1.04 | locus YIL073C, strain SPO22, hits give low values 1.13 | locus YIL125W, strain kgd1, hits give low values 1 | locus YIR030C, strain dcg1, hits give low values 1.03 | locus YJL095W, strain BCK1, hits give low values 1.08 | locus YJL134W, strain LCB3, hits give low values 1.02 | locus YJL168C, strain set2, hits give low values 1.01 | locus YJL187C, strain SWE1 (second series), hits give low values 1.04 | locus YKL009W, strain mrt4, hits give low values 0.993 | locus YKL068W, hits give low values 1 | locus YKL085W, strain MDH1 (second series), hits give low values 1.01 | locus YKL085W, strain MDH1, hits give low values 1.01 | locus YKR001C, strain vps1, hits give low values 1.07 | locus YLR039C, strain RIC1, hits give low values 1.23 | locus YLR058C, strain SHM2, hits give low values 1.03 | locus YLR102C, strain apc9, hits give low values 0.991 | locus YLR268W, strain sec22, hits give low values 1.04 | locus YLR330W, strain CHS5, hits give low values 1.03 | locus YLR342W, strain FKS1 (second series), hits give low values 1.06 | locus YLR371W, strain rom2, hits give low values 1.02 | locus YLR418C, strain cdc73, hits give low values 1.15 | locus YML016C, strain PPZ1, hits give low values 1.02 | locus YML032C, strain rad52, hits give low values 0.999 | locus YML124C, strain tub3, hits give low values 1.02 | locus YMR078C, strain ctf18, hits give low values 1.01 | locus YMR223W, strain ubp8, hits give low values 1.02 | locus YMR307W, strain GAS1, hits give low values 1.24 | locus YNL067W, strain RPL9B, hits give low values 1.02 | locus YNL153C, strain GIM3, hits give low values 1.05 | locus YNL233W, strain BNI4, hits give low values 1.08 | locus YNL250W, strain rad50, hits give low values 0.995 | locus YNL271C, strain bni1, hits give low values 1.01 | locus YNL298W, strain CLA4, hits give low values 1.01 | locus YNL307C, strain MCK1, hits give low values 1.01 | locus YNR052C, strain pop2, hits give low values 1 | locus YOL012C, strain htz1 1.02 | locus YOL147C, strain pex11, hits give low values 0.996 | locus YOR061W, strain CKA2, hits give low values 1.02 | locus YOR069W, strain VPS5, hits give low values 1.02 | locus YOR136W, strain idh2, hits give low values 1.01 | locus YOR144C, strain elg1, hits give low values 1 | locus YOR184W, strain ser1, hits give low values 1.03 | locus YOR316C, strain cot1, hits give low values 0.992 | locus YPR119W, strain clb2, hits give low values 0.998 | locus YPR141C, strain kar3, hits give low values 1 | locus YPR163C, strain tif3, hits give low values 1.01 | locus YPR167C, strain met16, hits give low values 1.02 | strain wtn01, hits give low values 1.02

Reference: PubChem BioAssay AID1159580 (chemical genetic matrix, 2015)
